Results taken from PubChem BioAssay AID925 (National Center for Advancing Translational Sciences (NCATS), 2007).
Values joined by “and” are separate entries in the source; they are usually repeats but may differ in a detail not shown here. Equal values may be shown once. In all, about 65,000 compounds went through this assay and about 40 (0.06%) were called active. The call rests on the fitted dose curve; in most records, active means well fitted activation curve with a large enough effect; inconclusive means small, poorly fitted or top-dose-only effect; inactive means flat fitted curve, though single readings scatter. The entries come from a sample that favours actives as a whole.

experiment: qHTS Assay for Modulators of Hemoglobin Beta Chain Splicing; conditions: HBB splicing reporter cell assay, EGFP reporter with mutant IVS2-654 intron; Potency: activation; series mostly up to 46.1 µM; activation: at the top concentration; further: 0% is about no effect
Excerpt: NIH Chemical Genomics Center [NCGC]
NIH Molecular Libraries Screening Centers Network [MLSCN]
PI Name: Dr. Ryszard Kole
Modulation of Alternative Splicing as Therapy
Abnormal splicing is associated with a number of diseases, including cancer and genetic diseases such as cystic fibrosis, muscular dystrophy and beta-thalassemia. Alteration of disease associated splicing patterns provides a promising target for treatment. […] Mutations in the second intron of the beta-globin gene at positions are clinically relevant and cause mis-splicing which results in an out of frame gene product.
EGFP-654 and 705 HeLa Cells as screen system.
HeLa cell lines were stably transfected with a construct in which the EGFP (enhanced green fluorescent protein) cDNA was interrupted by the second intron of the beta-globin gene (IVS2-654). The ISV2 intron contains mutations which cause mis-splicing of EGFP and premature termination of EGFP which results in a nonfluorescent protein product. […] Expression of the transgene was driven by the CMV promoter. We concluded that a low molecular weight compound, which restored correct splicing of intron 2 would also generate functional EGFP protein, resulting in a fluorescent signal. Thus, the HeLa cells that express the EGFP-654 construct can be used for high throughput screening of a chemical library.
NCGC Assay Protocol Summary:
High Throughput Screening. Freshly thawed HeLa EGFP-654 cells were seeded in 5 ul of optimem media (Invitrogen) containing 2 % fetal calf serum (Hyclone) and 1x penicillin/streptomycin (Invitrogen) at a concentration of 500 cells per well in 1536-well plates. Cells were incubated overnight at 37C in 5% CO2. The next day, cells were treated with DMSO, 500 nM antisense ISV2 654 PNA control oligo, or library compound and allowed to grow at 37C in 5% CO2 for 2 days. The PNA oligo blocked the mutation site in the intron and allowed proper (wild type) splicing to occur, resulting in full length EGFP expression and also allowed for optimization of the assay parameters. Plates were read in the Acumen Explorer (TTP Labtech) using 488 nm laser excitation and 500-520 nm emission PMT filter in a 1 x […] capture mode. Fluorescnet Fluorescent objects ranging in size from […] were measured and the total peak GFP intensity for each well was used for data analysis.
Keywords: Thalassemia, beta-thalassemia, beta-globin, EGFP, ISV2 654, ISV2 705, SSO, PNA, antisense, splicing, MLSMR, MLSCN, NIH Roadmap, qHTS, NCGC

activation, inactive:
FC(F)(F)c1ccccc1-c1nc(-n2ccnc2)c2ccccc2n1 -0.152%
O=C(O)[C@@H]1[C@@H](C(=O)O)[C@]23C[C@@]2(C(=O)O)[C@]2(C(=O)O)CCC3=C3CCCC312 0.251% [at 9.22 µM, normalised to 500 nM splice-correcting PNA]
C[C@H](CCC(=O)O)[C@H]1CC[C@@H]2[C@H]3CC[C@H]4C[C@H](O)CC[C@@]4(C)[C@@H]3CC[C@@]21C 1.15% [at 9.22 µM, normalised to 500 nM splice-correcting PNA]
CCNc1ncc2ncc(=O)n(CCc3ccccc3)c2n1 0.539%
COc1ccc(Br)c2c1C[C@H](C(=O)O)CC2 3.18% [at 9.22 µM, normalised to 500 nM splice-correcting PNA]
COCCNc1ncnc2ccc(-c3cccnc3)cc12 -0.174%
BrC1C(Br)C(Br)C(Br)C(Br)C1Br (configuration not stated) -0.892%
CCN(CC)CCCCn1c(-c2ccccc2)nc2c(N3CCOCC3)nc(C)nc21 -0.944%
Oc1cc2c(cc1O)CN(C(=S)NCCc1ccc(Cl)cc1)CCC2 -4.89%
Cc1cnc(CNc2nc(-c3cccnc3)nc3ccccc23)cn1
O=C(c1ccco1)N1CCC[C@@]2(CCN(Cc3nccs3)C2)C1 0.678%
CC(C)CC1(C(=O)NCc2ccccn2)C=CCN1C(=O)c1ccccc1 (configuration not stated) -0.315%
CN(C)C(=O)c1ccc(-c2cncnc2NC2CCNCC2)cc1 -0.451%
COc1cccc([C@H]2Oc3ccc(OC)cc3/C(=N\OCC[C@@H]3C=C[C@H](OC(C)=O)[C@H](COC(C)=O)O3)[C@@H]2O)c1 -1.11% [at 9.22 µM, normalised to 500 nM splice-correcting PNA]
Cc1cccc(C(=O)O)c1 -0.218%
CCOC(=O)[C@]1(C(/C=C/c2ccco2)NC(=O)OC)CCCC1=O (some centres not stated) 0.739% [at 9.22 µM, normalised to 500 nM splice-correcting PNA]
O=C1OCCC=C1[C@@H](O)CCc1ccccc1 3.64% [at 9.22 µM, normalised to 500 nM splice-correcting PNA]
CN(C)CCCn1c2ccccc2c2cnccc21 4.04% [at 9.22 µM, normalised to 500 nM splice-correcting PNA]
CC(C)c1ccc2c([Si](C)(C)C)c3c(nc2c1)-c1cccc(=O)n1C3 0.415%
O=C(O)[C@@H](O)Cc1ccccn1 2.62% [at 9.22 µM, normalised to 500 nM splice-correcting PNA]
CO[C@H]1COC(=O)[C@@H](C)NC(=O)C/C=C\[C@@H](C)[C@H](OC)COC(=O)C/C=C\[C@@H]1C 0.0576% [at 9.22 µM, normalised to 500 nM splice-correcting PNA]
COCCn1c(=O)c(-c2ccccc2)nc2cnc(N3CCOCC3)nc21 0.139%
CS(=O)(=O)N1CCC[C@@]2(CCN(c3ccncc3)C2)C1 0.825%
CO[C@@H]1COC(=O)[C@H](Cc2ccccc2)NC(=O)C/C=C\[C@@H](C)[C@H](OC)COC(=O)[C@@H](C)NC(=O)C/C=C\[C@H]1C 1.42% [at 9.22 µM, normalised to 500 nM splice-correcting PNA] and 0.127% [at 9.22 µM, normalised to 500 nM splice-correcting PNA]
CN(C)c1cc2c(Nc3ccc4c(cnn4Cc4ccccc4)c3)ncnc2cn1 0.878%
O=C(c1cccc(F)c1)N1CCC2(CCCN(Cc3ccncc3)C2)CC1
CN1CCc2[nH]nc(-c3n[nH]c4c3CN(C)CC4)c2C1 1.49% [at 9.22 µM, normalised to 500 nM splice-correcting PNA]
COC(=O)N1CCC2(CCCN(c3ccncc3)C2)CC1 -1.2%
COC(=O)N1CCC2(CCCN(Cc3ccccc3OC)C2)CC1 -1.36%
CN1[C@H]2CC(OC(=O)[C@@H](CO)c3ccccc3)C[C@H]1[C@H]1O[C@H]12 (some centres not stated) 0.627% [at 20.6 µM, normalised to 500 nM splice-correcting PNA]
CCCCCCN(C(=O)CCCCCN1C(=O)NC(c2ccc(C(F)(F)F)cc2)C(C(=O)OCc2ccccc2)=C1C)C(C(=O)NCCCC)c1ccc(OCC(=O)OC)c(C(=O)OC)c1 (configuration not stated) -0.619%
C/C=C1\C(=O)C[C@@H]2[C@@H]3CCC4=CC(=O)CC[C@@]4(C)[C@H]3CC[C@@]12C 0.755%
NC1(C(=O)OCc2ccccc2)CCCC1 1.82% [at 9.22 µM, normalised to 500 nM splice-correcting PNA]
c1ccc2c(c1)-c1ccccc1C2N1CC2CCC(CC2)C1 3.26% [at 9.22 µM, normalised to 500 nM splice-correcting PNA]
CC(=O)CC(C)C -0.025%
COc1ccc(COC(=O)N/N=C2/C[C@@H](O)[C@@H](O)[C@@H]3[C@@H]4C(=O)N([C@@H](C)c5ccccc5)C(=O)[C@H]4CC[C@@H]23)cc1 0.743% [at 9.22 µM, normalised to 500 nM splice-correcting PNA]
O=C(O)/C(=C/c1c(C(=O)O)[nH]c2cc(Cl)cc(Cl)c12)c1ccccc1 -0.728%
O=C(O)c1ccc(C(=O)O)c2c(C(=O)O)ccc(C(=O)O)c12 -1.01% [at 9.22 µM, normalised to 500 nM splice-correcting PNA]
c1ccc(CSCCc2ccncc2)cc1 2.45% [at 9.22 µM, normalised to 500 nM splice-correcting PNA]
O=c1c(-c2cccs2)nc2cnc(Oc3ccccc3)nc2n1-c1ccccc1 7.2%
O=S(=O)(O)c1ccc(O)c2ncccc12.O=S(=O)(O)c1ccc(O)c2ncccc12.[Zn] 0.245% [at 9.22 µM, normalised to 500 nM splice-correcting PNA]
O=C(c1csnn1)N1CCC2(CC1)CN(c1ncccn1)C2 2.6%
CN1C(=O)C[C@H](c2ccccc2)C1=O 0.654% [at 20.6 µM, normalised to 500 nM splice-correcting PNA]
COc1ccc(NC(=O)N2CC3(CCN(C(C)=O)CC3)C2)cc1 1.24%
O=Cc1c(Cl)cccc1Cl -1.03%
C[C@]1(C(=O)NCCc2c[nH]c3ccccc23)C=C[C@@H](Cc2ccccc2)N1C(=O)c1ccccc1 -1.89%
COCCn1c(=O)c(-c2cccs2)nc2cnc(N3CCN(C)CC3)nc21 0.122%
Cc1noc(C)c1-c1nc(Nc2ccccc2)c2ccccc2n1 -0.209%
COC(=O)[C@@]1(Cc2ccc(F)cc2)[C@H]2c3cc(C(=O)N4CCCC4)n(Cc4ccc(OC(F)(F)F)cc4)c3C[C@H]2CN1C(=O)c1ccccc1 0.537%
O=C(Nc1cccc(F)c1)N1CC2(CCN(C(=O)c3cnccn3)CC2)C1 -0.736%
CCNC(=S)NCC
COc1ccccc1CNc1ncnc2ccc(-c3ccc4c(c3)OCO4)cc12 -0.815%
COCCNc1ccnc(-c2cccc(NS(C)(=O)=O)c2)n1 -0.582%
COCCn1c(=O)c(-c2cc(F)cc(F)c2)nc2cnc(N3CCNCC3)nc21 -0.701%
CC(C)=CCC/C(C)=C/CO/N=C1/C[C@@H](O)[C@@H](O)[C@@H]2[C@@H]3C(=O)N(C(C)(C)C)C(=O)[C@H]3CC[C@H]12 -1.71% [at 9.22 µM, normalised to 500 nM splice-correcting PNA]
COc1ccccc1-c1nc(N2CCN(C)CC2)c2ccccc2n1 -1.17%
COC(=O)[C@@]1(Cc2ccccc2)[C@H]2c3cc(C(=O)N4CCCC4)n(Cc4ccc(C)o4)c3C[C@H]2CN1C(=O)c1ccccc1 0.0086%
COC(=O)NC(c1ccccc1)[C@]1(C(C)=O)CCCC1=O (some centres not stated) 0.441% [at 9.22 µM, normalised to 500 nM splice-correcting PNA]
C[C@@H]1O[C@@H](O[C@@H]2[C@@H](O)[C@H](OCCc3ccc(O)c(O)c3)O[C@H](CO[C@@H]3O[C@H](CO)[C@@H](O)[C@H](O)[C@H]3O)[C@H]2OC(=O)/C=C/c2ccc(O)c(O)c2)[C@H](O)[C@H](O)[C@H]1O -0.894%
O=C1[C@H]2[C@H]3[C@H](O)[C@H](O)C/C(=N/OCc4ccccc4)[C@H]3CC[C@@H]2C(=O)N1Cc1ccccc1 0.171% [at 9.22 µM, normalised to 500 nM splice-correcting PNA]
O=C(c1ccco1)N1CCC2(CC1)CCN(c1ncccn1)CC2 6.14%
CCCC[C@@H]1C[C@H]1C(NC(=O)c1ccc(-c2ccccc2)cc1)c1ccc(-c2ccccc2)cc1 (some centres not stated) 1.8%
CC(C)C[C@@H](CC(=O)N[C@@H](CCC(=O)O)CC(=O)O)NC(=O)[C@@H]1CCCC[C@H]1NC(=O)C[C@@H](NC(=O)C[C@H](CO)NC(=O)[C@@H]1CCCC[C@H]1N)C(C)C 3.3%
OCCN1CCN(CC/C=C2\c3ccccc3Sc3ccc(C(F)(F)F)cc32)CC1
C=CC(=C)CCC=C(C)C 0.0276%
CC(C)NC(=O)N1CCCC2(CCN(C(=O)c3cccn3C)CC2)C1 2.69%
CCCn1c(-c2ccc(F)cc2)nc2c(NC3CCN(Cc4ccccc4)C3)nc(C)nc21 (configuration not stated) -0.408%
